# Source: PubChem BioAssay AID1347076 (National Center for Advancing Translational Sciences (NCATS), 2019)
# Among all 400,000 compounds or so, about 13,000 (3.2%) were called active. Inconclusive results (about 18%) are left out. The sample holds actives, similar compounds and a random draw of the others, so the mix is not that of the screen. Unmarked numbers belong to inactive results. The call rests on the fitted dose curve; in most records, active means well fitted cell-killing curve with a large enough effect; inconclusive means small, poorly fitted or top-dose-only effect, or effect the other way; inactive means flat fitted curve, though single readings scatter.
# Experiment: qHTS assay for MDR1-selective chemotherapeutics: Primary screen using the drug-selected MDR subline cells KB-V1; further: nearly all actives have a fitted effect of over 60% in size
# Details: KB-V1 MDR cells viability, CellTiter-Glo, 72 h; series mostly up to 46.1 µM; activity change, negative = cytotoxicity: at the top concentration
# Method in brief: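 Cells of the MDR subline KB-V1 are plated, dosed with compound at multiple concentrations, and incubated 72 h at 37 degrees C; CellTiter-Glo is then added and luminescence read after 10 min.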
# On the % scale 0 is the no-effect control and ±100 the full control effect; potency means the concentration at half of the fitted maximal effect.
SMILES,"activity change, negative = cytotoxicity [%]",Potency
Cc1ccc(CN2CC(N3CCC(Cc4ccccc4)CC3)CS2(=O)=O)cc1 (stereo not drawn),-1.68,
Cn1cnc(S(=O)(=O)N2C[C@@H](O)COC[C@@H]3O[C@H](CC(=O)NC4CCC4)CC[C@H]32)c1,0.239,
CC1(C(=O)NCc2ccccc2)CN(S(C)(=O)=O)CC(=O)N1CC(F)(F)F (stereo not drawn),5.12,
O=C(Nc1cccc2ccccc12)c1[nH]c(-c2ccccc2)c2c1C(=O)N(C1CC1)C2=O,0.496,
Cc1cccc(-n2ccnc2SCC(=O)Nc2cc(C(F)(F)F)ccc2Cl)c1,-2.14,
COc1ccc(C(=O)OCC(=O)c2ccc(C)c(S(=O)(=O)N3CCOCC3)c2)cc1OC,-25.9,
COc1ccc(-c2nn(-c3ccccc3)cc2/C=N/Nc2ccccn2)cc1OC,,3.66 µM (active)
Cc1cccc(Nc2ccccc2C(=O)NCc2ccco2)c1C,,18.4 µM (active)
CCCNC(=O)c1ccccc1NC(=O)CSCc1ccc(OC)cc1,-14.4,
COc1cc([N+](=O)[O-])ccc1NC(=O)CN1CCCC1,1.92,
CC(=O)c1c(C)oc2ccc(NS(=O)(=O)c3ccc(C(=O)O)cc3)cc12,12.6,
CCOC(=O)C1CCN(C(=O)c2ccc3c(=O)n4nc(Nc5ccccc5CC)sc4nc3c2)CC1,-15.5,
Cc1ccc(N2CC(c3nnc(Cc4ccccc4Cl)o3)CC2=O)cc1 (stereo not drawn),2.41,
Cn1c(Nc2ccc(F)cc2)nc2cc(-c3ccsc3)sc2c1=O,3.2,
CCOc1ncccc1C(=O)Nc1ccc(S(=O)(=O)Nc2nc(C)cc(C)n2)cc1,,20.6 µM (active)
CCN(CC)C(=O)C1=C(C)N(Cc2ccc(OC)cc2)C(=O)C(CC(=O)NCCCCc2ccccc2)C1 (stereo not drawn),5.55,
COc1ccc(-c2cc(NC=O)c3ncc(-c4cccc(C(=O)N(C)C)c4)n3c2)c(OC)c1,6.08,
CCN(C(=O)Nc1cccc2ccccc12)c1ccccc1,-1.11,
CN(C)CCCN(C(=O)c1ccc(S(=O)(=O)N2CCCCCC2)cc1)c1nc2cc3c(cc2s1)OCCO3,-18.9,
Cc1ccc(CSc2ccc(S(=O)(=O)N3CCCCC3)cn2)cc1,2.58,
COc1ccc(NS(=O)(=O)c2cc(NC(=O)c3ccc(S(=O)(=O)N(C)C)cc3)ccc2N2CCOCC2)cc1,7.71,
COC(=O)[C@]12CCCCC=C1N(Cc1ccccc1)C(=O)[C@H](CC(=O)NCc1ccc(C)o1)C2,-6.44,
CCCCOC(=O)c1ccc(NC(c2ccc(C)cc2)P(=O)(OC)OC)cc1 (stereo not drawn),-7.03,
CCOCCCNC(=O)C(NC(=O)CNC(=O)c1ccccc1)c1ccc(C)cc1 (stereo not drawn),0.549,

SMILES,"activity change, negative = cytotoxicity [%]",Potency
CC(C)NC(=O)N1Cc2cc(C(=O)NCC(F)(F)F)nc(-c3cccc(-c4cc5ccccc5o4)c3)c2[C@@H]1CCO,-2.81,
NC(=O)Cn1cc(/C=N\NS(=O)(=O)c2ccccc2)c2ccccc21,0,
CCCC(=O)Nc1ccc(Cl)c(NC(=O)c2ccc(Br)o2)c1,,20.6 µM (active)
O=C(CCc1nc2sc3c(c2c(=O)[nH]1)CCCC3)NCC(=O)Nc1ccccc1Br,-26.1,
CC(=O)Nc1ccc(SCC(=O)Nc2ccccc2Oc2ccccc2)cc1,,4.61 µM (active)
COc1ccc(CCCc2nnc(SCc3nc4ccccc4c(=O)[nH]3)n2C)cc1,-19.7,
O=C(Nc1cc2ccccc2oc1=O)C1CCCCC1,13.7,
COc1ccc(CCN(C(=O)COc2ccccc2)c2nc(-c3ccccc3)cs2)cc1OC,,5.8 µM (active)
COc1ccc(C(=O)NNS(=O)(=O)c2ccc(C)cc2)cc1,10.3,
COC(=O)[C@@]1(Cc2ccc(F)cc2)[C@H]2c3cc(C(=O)N4CCCC4)n(C[C@H](O)CO)c3C[C@H]2CN1C(=O)c1ccccc1,24.6,
COc1cc(C(=O)OCCCN2CCOCC2)cc(OC)c1OC,-11.7,
COc1ccccc1-n1c(-c2cc(-c3ccco3)[nH]n2)n[nH]c1=S,2.88,
O=C(CNC(=O)N1CC(=O)Nc2ccccc21)Nc1ccc(Br)cc1F,10.8,
Cc1ccc(Cn2c(C)c3cnn(CC(=O)NCc4ccccc4)c(=O)c3c2C)cc1,-13.6,
OC(c1ccc(Cl)cc1)c1ncc(-c2ccc(Cl)cc2)[nH]1 (stereo not drawn),1.01,
O=C(Nc1cccn(Cc2ccccc2Cl)c1=O)NC1CCCCC1,-3.85,
C=C1C=C(C(F)F)n2ncc(C(=O)NCCc3ccccc3OC)c2N1,0,
Cc1cc(C)c(S(=O)(=O)NCC(c2ccc3c(c2)OCO3)N2CCOCC2)c(C)c1 (stereo not drawn),,10.3 µM (active)
Cc1ccccc1S(=O)(=O)NC(=O)C1(C)CCN1C(=O)C1(c2ccccc2)CCCC1 (stereo not drawn),3.11,
Cc1ccc(C(=O)NC2CCN(C(=O)N3CCOCC3)CC2)cc1,7.22,
O=C(COC(=O)c1ccccc1Br)Nc1nnc(-c2ccccc2)o1,-26.5,
O=C(NCCCN1CCOCC1)c1cc2c(s1)CCC2,13.1,
COc1cc2c(cc1OC)C(C(=O)NCc1ccco1)C1c3ccccc3CCN1C2=O (stereo not drawn),,14.6 µM (active)
O=C(Nc1ccccc1C(F)(F)F)c1nc(S(=O)(=O)Cc2ccccc2F)ncc1Cl,10.7,
